This is a sample that favours compounds with a hit; in the whole collection about 19% have one here.
IL-1B inflam inh: blocks inflammasome-driven IL-1 beta release. THP-1 LPS/ATP IL-1B secretion, AlphaLISA, 16 h; hits give low values. activity change, % at 57.5 µM. 360,000 compounds, 4.7% hits; in the data active = activity change below about -50%; inconclusive = mostly about -30% to -49%
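THP-1 cells pretreated 1 hr with compounds (up to 57.5 uM final), then stimulated with LPS (250 ng/mL final) plus ATP (1.25 mM final); secreted IL-1B measured by AlphaLISA after 16 hr, decreased signal indicating inhibition.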
TDP1 cell CPT: DT40-hTDP1 cell growth loss with CPT. Potency, µM (highest dose often 46.2 µM), without a hit: top-dose activity change, negative = growth inhibition, most hits filed as inhibitors. chicken DT40 Tdp1-/-;hTDP1 cells + 20 nM CPT, ATP luminescence, 48 h. 420,000 compounds, 12% hits; note: potency is the fitted concentration of half-maximal effect; nearly all actives have a fitted effect of over 55% in size
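Chicken DT40 Tdp1-/- cells complemented with human TDP1, 400 cells/well, exposed to compounds plus 20 nM camptothecin for at least 48 h at 37 C; viability read as ATP content by CellTiter-Glo luminescence.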
TDP1 cell noCPT: qHTS for Inhibitors of human tyrosyl-DNA phosphodiesterase 1 (TDP1): qHTS in cells in absence of CPT; DT40 Tdp1-/- hTDP1 cells, no CPT, ATP luminescence, 48 h; Potency, µM (doses to about 46.2 µM), for the others: top-dose activity change, negative = growth inhibition, most hits filed as inhibitors; 420,000 compounds, 15% hits; note: potency is the fitted concentration of half-maximal effect; nearly all actives have a fitted effect of over 55% in size
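Compound effects on proliferation are scored in DT40 Tdp1-/-;hTDP1 cells in the absence of CPT. ATP levels (CellTiter-Glo luminescence) are recorded after a ≥48 hr, 37 °C incubation.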
HT1080 IDH1KD tx: kills HT-1080 cells with IDH1 knockdown; HT-1080 IDH1 knockdown viability, ATP luminescence, 48 h; Potency, µM (titrated, usually from 46.1 µM), for inactives: at the highest dose activity, negative = toxicity, most hits filed as cytotoxic; 360,000 compounds, 2% hits;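 note: potency is the fitted concentration of half-maximal effect; 0% = DMSO wells and -100% = cell-free medium wells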
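Assay cells: HT-1080 with IDH1 knockdown, 750 per well, RPMI/5% FBS. Exposure: 48 h at 37 °C following 2 h pre-incubation. Read: CellTiter-Glo luminescence; fitted concentration-response, curve class assigned.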
HT1080-NT tox: kills 2HG-producing HT-1080-NT fibrosarcoma cells; HT-1080-NT fibrosarcoma viability, CellTiter-Glo ATP luminescence, 48 h; Potency, µM (highest dose often 46.1 µM), inactives show top-dose activity, negative = less viability, hits mostly cytotoxic; 360,000 compounds, 1.6% hits; AID 686970;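 note: NT is the 2HG producing partner of a matched IDH1 knockdown line; potency is the fitted concentration of half-maximal effect; 0% = DMSO-treated cells and -100% = media-only wells without cells; nearly all actives have a fitted effect of over 55% in size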
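Viability of the 2HG-overproducing fibrosarcoma line after 48 hours of compound exposure at 37 degrees C was determined by luminescence with CellTiter-Glo, and concentration-effect curves were then fitted and categorized.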
ELG1 DNA repair: blocks ELG1-dependent DNA repair in HEK293T cells; HEK293T ELG1-luciferase reporter, luminescence, 16 h; DNA damage induced by 5-fluorouridine; Potency, µM (titrated, usually from 46.1 µM), without a hit: top-dose activity change, negative = inhibition, actives largely listed as inhibitors; 330,000 compounds, 2.3% hits; AID 504467; note: potency is the fitted concentration of half-maximal effect; nearly all actives have a fitted effect of over 55% in size
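Cells (2,000 per well) received 5-fluorouridine plus test compound or DMSO and were incubated 16 hr at 37 °C, 5% CO2. Luciferase activity was read by luminescence 30 min after ONE-Glo addition; signal suppression marked inhibition of damage-induced ELG1 function.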
An asterisk follows results filed as active; ? = inconclusive; / = no result shown; ! = not confirmed by another sample; [ ] = dose if it differs, or a comment. Unless noted, calls come from the whole dose curve; as a rule, active = well fitted curve in the direction sought with a large enough effect; inconclusive = small, poorly fitted or top-dose-only effect, or another doubt; inactive = no such curve, though single readings can be large; an effect the other way counts as inactive or inconclusive. Unless noted, % is set by controls: 0 for no effect and ±100 for the full control effect.

SMILES	IL-1B inflam inh	TDP1 cell CPT	TDP1 cell noCPT	HT1080 IDH1KD tx	HT1080-NT tox	ELG1 DNA repair
COCCn1c(C)cc(C(=O)CSc2ccc(NC(C)=O)cc2)c1C	-2	-16%	-16%	9%	0%	?
O=C(Nc1ccc2nc3n(c(=O)c2c1)CCCC3)c1cc([N+](=O)[O-])ccc1F	-105*	2.1µM*	1.8µM*	?	-20%	?
CCCCNc1c(-c2ccc(OC)c(SC3CCCCC3)c2)nc2cnccn12	-70*	?	?	?	?	?
CC1CC(C)(C)N(C(=O)CSc2ccc(-c3ccc(F)cc3)nn2)c2ccccc21 (configuration not stated)	-90*	?	22µM*	?	?	?
COCCNc1ccc(-c2nc(-c3ccccn3)no2)cc1[N+](=O)[O-]	/	-26%	-27%	/	/	/
O=C(OCCN(C1=NS(=O)(=O)c2ccccc21)c1ccc(Cl)cc1)c1ccco1	10	-24%	-28%	3%	4%	-8%
CC1Oc2ccccc2N(Cc2ccc(F)cc2)C1=O (configuration not stated)	23	-29%	22%	0%	10%	0%
CC(NS(=O)(=O)c1cccc(C(=O)N(C)Cc2ccc(N3CCOCC3)cc2)c1)c1ccccc1 (configuration not stated)	-20	?	?	0%	-6%	/
Cc1cc(C(=O)CSc2nc3ccc(Cl)cc3[nH]2)c(C)n1CC1CCCO1 (configuration not stated)	-12	9.2µM*	5.8µM*	?	-18%	23µM*
C[C@H](CO)N1C[C@H](C)[C@@H](CN(C)S(=O)(=O)c2cccc(C#N)c2)OCc2cn(nn2)CCCC1=O	13	8%	-26%	12%	3%	/
Cc1c(O)nc(SC2CC(=O)N(c3cc(Cl)cc(Cl)c3)C2=O)[nH]c1=O (configuration not stated)	11	12%	-6%	18%	20%	/
COc1ccc(C(CCN2CCCC2)c2c(OC)cc(OC)c3c(-c4ccccc4)cc(=O)oc23)cc1 (configuration not stated)	-6	?	16µM*	-3%	?	4%
CC1=N/C(=C\c2ccccc2Cl)C(=O)O1	-11	-4%	-3%	1%	1%	/
CC(=O)N1CC(=O)N=C1SCC(=O)Nc1nc(C)c(-c2ccccc2)s1	-77*	2.9µM*	3.3µM*	?	?	?
COc1ccc(C2C(C#N)=C(N)SC(N)=C2C#N)cc1OC	-6	4%	-8%	0%	-14%	-15%
Cn1cc(C(=O)N/N=C/C(Br)=C\c2ccccc2)ccc1=O	-98*	2.3µM*	2.9µM*	-28%	-9%	0%
O=c1c(-c2ccco2)[n+]([O-])c2ccccc2n1OCc1ccccc1[N+](=O)[O-]	-6	?	?	?	16%	23µM*
CCN1C(=O)CC(C(=O)Nc2ccc(OC)cc2)SC1=Nc1ccc(C)c(C)c1 (configuration not stated)	/	-24%	?	/	/	/
CCCCCN(C(=O)CCC(=O)OCc1ccc(C(C)C)cc1)c1c(N)n(CCCC)c(=O)[nH]c1=O	-15	23µM*	16µM*	-14%	-6%	16%
CCOc1ccc(NC(=O)c2ccc3c(c2)OCCO3)cc1S(=O)(=O)N(CC)CC	22	?	?	-13%	0%	-19%
CC(C)Oc1ccc(CNC(=O)Cc2ccc(NC(=O)N3CCSc4ncccc43)cc2)cc1	/	16µM*	16µM*	/	/	/
CCc1cc2c(=O)oc(-c3ccc(F)cc3)nc2s1	1	5%	-1%	0%	1%	2%
C=CCN1C(=O)/C(=C/c2ccc(OC(C)=O)c(OCC)c2[N+](=O)[O-])SC1=S	-76*	?	?	21µM*	9.2µM*	?
O=C(c1cccc(F)c1)N1CCC2(CCCN(c3ncccn3)C2)CC1	/	-9%	?	/	/	/
CC(C)OCCCNc1ncnc2c1[nH]c1ccccc12	-93*	8.9µM*	14µM*	?	?	9.2µM*
SMILES	IL-1B inflam inh	TDP1 cell CPT	TDP1 cell noCPT	HT1080 IDH1KD tx	HT1080-NT tox	ELG1 DNA repair
CCN(CC)CC1CN(N=Cc2ccc([N+](=O)[O-])o2)C(=O)O1 (configuration not stated)	8	15µM*	16µM*	-17%	-20%	/
Cc1cccc(N(C(=O)c2snc(C(N)=O)c2N)C(C(=O)NC2CCCC2)c2ccncc2)c1 (configuration not stated)	23	0%	-1%	5%	1%	-18%
CC(OC(=O)c1cc2ccccc2cc1O)C(=O)Nc1ccc(S(N)(=O)=O)cc1 (configuration not stated)	0	-12%	-23%	-2%	-9%	-7%
CC1Sc2ccc(S(=O)(=O)N3CCC(C(=O)Nc4ccc(Cl)cc4)CC3)cc2NC1=O (configuration not stated)	-19	21µM*	9.2µM*	?	21µM*	4.6µM*
O=C1NC(Cc2ccc(O)cc2)c2nc3cc(F)c(F)cc3c(=O)n2-c2ncccc21 (configuration not stated)	-23	-9%	-18%	21µM*	?	/
O=C1[C@H](Oc2ccccc2)[C@@H](c2ccncc2)N1c1ccncc1	5	-3%	8%	8%	3%	26%
CC(=O)OCc1c(-c2ccccc2)c2cc([N+](=O)[O-])ccc2n1C	26	3.7µM*	1.8µM*	-28%	-19%	?
CCN(CC)CCN(C(=O)c1ccco1)c1nc2cc(C)cc(C)c2s1	/	?	23µM*	/	/	/
Cc1cccn2c(=O)c3cc(C(=O)NCc4ccco4)c(=N)n(C4CCCC4)c3nc12	29	?	23µM*	10%	16%	9%
COc1cc(-c2cnc3ccccc3c2)cc2c1OCCN(C(=O)CCn1nc(C)cc1C)C2	/	3%[9.04 µM]	-25%	/	/	/
CCn1c(CNC(=O)C23CC4CC(CC(C4)C2)C3)nnc1SC	10	6%	1%	0%	15%	-6%
O=C(CSc1ccc(-c2cccs2)nn1)Nc1ccccc1	-15	13µM*!	21µM*	-6%	-12%	?

Compound activity: PubChem, National Center for Advancing Translational Sciences (NCATS)
